Compounds with a hit are over-represented: about 2.8% of the library has one in this group of screens.
WRN helicase inh: qHTS for Inhibitors of WRN Helicase; actives 0.46% (n = 360,000); Bifunctional 3'-5' exonuclease/ATP-dependent helicase WRN (Homo sapiens), Q14191; WRN helicase unwinding, fluorescent forked duplex, kinetic; AID 651768, 2012; Potency, µM (top dose mostly 114 µM), hits mostly inhibitors; note: nearly all actives have a fitted effect of over 55% in size
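WRN at 20 nM final preincubated with compound 15 min at room temperature; reaction started with 100 nM fluorophore/quencher forked duplex oligonucleotide and 2 mM ATP final. Unwinding followed kinetically by red fluorescence (ex 525, em 598 nm).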
POLK inh: qHTS for Inhibitors of Polymerase Kappa. DNA polymerase kappa (Homo sapiens), Q9UBT6. purified Pol kappa, fluorescent DNA synthesis assay, 10 min. Potency, µM (doses to about 107 µM), hits mostly inhibitors. actives 0.53% (n = 400,000)
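Kinetic fluorescence screen: compound preincubated 15 min RT with 10 nM enzyme; 50 nM substrate (final) initiates; reads at 0/10 min.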
PI5P4Ka inh: qHTS for Inhibitors of phosphatidylinositol 5-phosphate 4-kinase (PI5P4K); Phosphatidylinositol 5-phosphate 4-kinase type-2 alpha (Homo sapiens), P48426; PI5P4Kalpha enzyme, ADP-Glo luminescence, 60 min; active compounds read low; max response, %; actives 1.2% (n = 330,000); active = max response of -50% or lower; inconclusive = between -30% and -50%; inactive = -30% or higher; note: value at the top dose of about 77 µM
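PI5P4Kalpha ADP-Glo assay; 5 microM ATP final; 60 min RT reaction; HEPES pH 7.4/EGTA/CHAPS, 5% DMSO; controls lacking substrate or enzyme; luminescent end-point.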
Pol iota inh: qHTS for Inhibitors of Polymerase Iota; Pol iota fluorescent replication assay, 10 min; actives 1% (n = 390,000); DNA polymerase iota (Homo sapiens), Q9UNA4; Potency, µM (top dose mostly 115 µM), most hits filed as inhibitors
Target sequence (Q9UNA4 whole entry, looked up): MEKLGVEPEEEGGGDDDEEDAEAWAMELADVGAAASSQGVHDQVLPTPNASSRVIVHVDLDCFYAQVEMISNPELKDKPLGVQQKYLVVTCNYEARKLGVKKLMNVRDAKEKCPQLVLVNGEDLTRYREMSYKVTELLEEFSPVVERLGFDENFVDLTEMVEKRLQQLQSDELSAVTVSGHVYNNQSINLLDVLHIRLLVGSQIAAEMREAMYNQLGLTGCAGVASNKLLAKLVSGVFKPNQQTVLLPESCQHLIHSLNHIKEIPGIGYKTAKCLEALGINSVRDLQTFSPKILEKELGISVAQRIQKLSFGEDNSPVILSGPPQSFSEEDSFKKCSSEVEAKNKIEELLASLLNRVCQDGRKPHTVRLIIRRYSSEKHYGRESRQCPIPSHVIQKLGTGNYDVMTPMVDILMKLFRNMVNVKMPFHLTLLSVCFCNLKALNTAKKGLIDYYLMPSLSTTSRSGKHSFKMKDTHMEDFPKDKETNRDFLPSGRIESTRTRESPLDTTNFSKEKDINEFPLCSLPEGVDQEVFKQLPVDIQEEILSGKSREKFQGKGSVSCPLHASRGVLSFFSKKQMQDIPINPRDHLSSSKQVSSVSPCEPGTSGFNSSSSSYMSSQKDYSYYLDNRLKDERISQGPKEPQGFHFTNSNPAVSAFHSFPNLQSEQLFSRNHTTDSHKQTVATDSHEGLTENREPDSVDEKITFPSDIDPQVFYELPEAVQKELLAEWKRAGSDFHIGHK
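Pol iota at 10 nM preincubated 15 min with compounds at room temperature; reaction started with fluorescent substrate, 50 nM final. Fluorescence read kinetically at 0 and 10 min; buffer-only wells as negative control.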
POLB inh: qHTS Assay for Inhibitors of DNA Polymerase Beta; P06746; Pol beta primer extension/strand displacement, fluorescence kinetic; Potency, µM (highest dose often 114 µM), usual class: inhibitors; actives 1.3% (n = 340,000); AID 485314, 2010
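10 nM enzyme + cpd, 15 min RT; start with substrate 50 nM final; read 0 min and after 10 min RT. Corrected, normalized data; 4-parameter Hill curve fit.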
POLH inh: qHTS for Inhibitors of Polymerase Eta. DNA polymerase eta (Homo sapiens), Q9Y253. Potency, µM (highest dose often 114 µM), actives largely listed as inhibitors. actives 1.2% (n = 390,000). recombinant Pol eta, fluorescent DNA replication assay
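Pol eta at 10 nM preincubated with compounds 15 min at room temperature; reaction started with fluorescent substrate (50 nM final) and read kinetically at 0 and 10 min.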
Large screens that a line does not name were inactive; ! = a repeat was not active. Unless noted, calls come from the whole dose curve; as a rule, active = well fitted curve in the direction sought with a large enough effect; inconclusive = small, poorly fitted or top-dose-only effect, or another doubt; inactive = no such curve, though single readings can be large; an effect the other way counts as inactive or inconclusive.

COc1ccc(CN2C(=O)NC(=O)/C(=C\c3cccc(OC)c3OC)C2=O)cc1	WRN helicase inh inconclusive
CC(C)OCCCNC(=O)c1c(N)n(CC2CCCO2)c2nc3ccccc3nc12 (configuration not stated)	Pol iota inh 7.1µM, POLB inh inconclusive (no result: PI5P4Ka inh)
CCOC(=O)C1=Nc2ccccc2/C1=C\c1c(O)n(C)c(=O)n(C)c1=O	PI5P4Ka inh -64, Pol iota inh inconclusive
Cc1cccc(N2C(=O)NC(=O)/C(=C\C=C\c3ccco3)C2=O)c1	Pol iota inh 13µM, POLB inh inconclusive, POLH inh inconclusive
Cc1cccn2c(=O)cc(COc3cccc(NC(=O)COc4ccc(F)cc4)c3)nc12	POLH inh inconclusive (no result: WRN helicase inh, PI5P4Ka inh)
O=S(=O)(O)c1cc(N=C=S)ccc1/C=C/c1ccc(N=C=S)cc1S(=O)(=O)O	POLK inh 35µM (no result: WRN helicase inh, PI5P4Ka inh, Pol iota inh, POLB inh, POLH inh)
O=C1NC(=O)N(c2ccccc2)C(=O)/C1=C/c1ccc(Sc2ccccc2)o1	WRN helicase inh 44.7µM, POLK inh inconclusive, POLH inh inconclusive (no result: PI5P4Ka inh)
COc1cccc(-n2c(/C=C/c3ccc(O)c(O)c3)nc3ccccc3c2=O)c1	PI5P4Ka inh inconclusive, Pol iota inh 22.4µM, POLB inh 8.91µM, POLH inh 28.2µM
O=c1[nH]c(=O)n(Cc2ccco2)c(O)c1/C=N/N1CCCCCC1	none
Cc1cc(N2CCCCC2)nc2ccc(NC(=O)/C=C/c3ccc(OC(C)C)cc3)cc12	none (no result: WRN helicase inh, PI5P4Ka inh)
O=C1NC(=O)C(=Cc2ccc(-c3ccc(Cl)cc3)o2)C(=O)N1	Pol iota inh 11µM, POLH inh 79µM
NNc1n[nH]c(=S)n1N	Pol iota inh 16µM
C=C1C(=O)O[C@H]2[C@H]1[C@H](OC(=O)CC(=O)O[C@@H]1C[C@@H](C)[C@@H]3C=CC(=O)[C@@]3(C)[C@H]3OC(=O)C(=C)[C@H]13)C[C@@H](C)[C@H]1C=CC(=O)[C@]12C	WRN helicase inh inconclusive, POLK inh 79µM, Pol iota inh 50µM, POLB inh 50µM, POLH inh 20µM
Cn1cccc1C(=O)OCC(=O)NCc1cccs1	none (no result: POLB inh)
CC(=O)[C@@H]1CC[C@H]2[C@@H]3CC[C@@H]4CC(=O)CC[C@]4(C)[C@H]3CC[C@]12C	none (no result: WRN helicase inh, PI5P4Ka inh, Pol iota inh, POLB inh, POLH inh)
CCCCC/C=C\C/C=C\C/C=C\C/C=C\CCCC(=O)NCc1ccoc1	POLK inh 7.9µM (no result: WRN helicase inh, PI5P4Ka inh, Pol iota inh, POLB inh, POLH inh)
COC(=O)Cn1cc(/C=C2\C(=O)NC(=O)N(c3ccc(OC)cc3)C2=O)c2ccccc21	Pol iota inh inconclusive
CN1C(=O)NC(=O)/C(=C\C=C\c2ccccc2[N+](=O)[O-])C1=O	PI5P4Ka inh inconclusive, Pol iota inh 14µM, POLH inh inconclusive
COc1cc(N2CCOCC2)ccc1/C=C1\C(=O)NC(=O)N(Cc2cccs2)C1=O	WRN helicase inh 50µM, Pol iota inh inconclusive
N#CC1=C(N)Oc2c(c(=O)oc3ccccc23)C1c1ccncc1 (configuration not stated)	none (no result: PI5P4Ka inh)
N#CC1=C(N)Oc2n[nH]c(-c3cccs3)c2C1c1ccsc1 (configuration not stated)	WRN helicase inh inconclusive, PI5P4Ka inh -56, POLB inh inconclusive, POLH inh inconclusive
O=C(CO)[C@@H](O)C(O)[C@@H](O)CO (some centres not stated)	none (no result: WRN helicase inh, PI5P4Ka inh, Pol iota inh, POLB inh, POLH inh)
CC(C)C[C@H](NC(=O)[C@H](CC(C)C)NC(=O)[C@H](Cc1ccccc1)NC(=O)[C@@H](N)Cc1ccc(O)cc1)C(=O)N[C@@H](CCCN=C(N)N)C(=O)N[C@@H](CC(N)=O)C(=O)N1CCC[C@H]1C(=O)O	none (no result: WRN helicase inh, PI5P4Ka inh, Pol iota inh, POLB inh, POLH inh)
O=C(c1ccc2nc(-c3ccco3)c(-c3ccco3)nc2c1)N1CCC2(CC1)OCCO2	WRN helicase inh inconclusive, POLK inh inconclusive, Pol iota inh inconclusive, POLB inh 20µM, POLH inh 15.8µM
CC[C@@]1(O)C(=O)OCc2c1cc1n(c2=O)Cc2cc3c(NC(=O)CN)cccc3nc2-1	Pol iota inh inconclusive, POLB inh inconclusive
CC(N)C(O)c1ccc(O)c(O)c1 (configuration not stated)	POLK inh 3.2µM! (no result: WRN helicase inh, PI5P4Ka inh, Pol iota inh, POLB inh, POLH inh)
O=C1NC(=O)C(=Cc2ccc(N3CCOCC3)cc2)C(=O)N1	Pol iota inh inconclusive
CC1(C)[C@H](C(=O)O[C@H](C#N)c2cccc(Oc3ccccc3)c2)[C@@H]1C=C(Br)Br	none (no result: WRN helicase inh, PI5P4Ka inh, Pol iota inh, POLB inh, POLH inh)
OC[C@@H]1O[C@H](OC2[C@@H](O)[C@@H](O)C(O)O[C@@H]2CO)[C@H](O)[C@@H](O)[C@@H]1OC1O[C@H](CO)[C@@H](O)[C@H](O)[C@@H]1O (some centres not stated)	none (no result: WRN helicase inh, PI5P4Ka inh, Pol iota inh, POLB inh, POLH inh)
Cc1ccc(C(=O)N2CCc3cc(CNC(=O)c4ccnn4C)ccc32)cc1	none (no result: WRN helicase inh, PI5P4Ka inh)

Screening data as filed in PubChem BioAssay.
